Hit rate of the full screen: of about 1,200 compounds, fewer than 10 were called active.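 Rule for the calls: active = inhibition reaching a set limit at one or more tested concentrations; inactive = inhibition under that limit at every dose.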 Not all results are given here. Entries with a potency or affinity are not part of this list.
assay: yeast RAM network inhibitors, dose response, S. cerevisiae (AID 1307);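 note: 0% = DMSO vehicle wells and 100% = 10 µM 1-NA-PP1 control; higher inhibition means more yeast growth since RAM block rescues cells from 5-FOA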; conditions: S. cerevisiae RAM network URA3 reporter, 5-FOA growth OD615, stronger effect = higher value, yeast express analog-sensitive mutant Cbk1 kinase; at 100 µM unless noted

Max inhibition, inactive:
CCCCc1ccc(-c2csc(/C(C#N)=C/c3ccc(C)o3)n2)cc1 4.24%, CCC(C)c1ccc(NC(=S)NCc2ccccc2OC)cc1 (centres undefined) 5.65%, CCCCC(=O)Nc1ccccc1C(=O)OCC(=O)c1ccc2c(c1)OCCO2 2.31% [at 0.196 µM], CCOC(=O)N1CCC(N(CCN(C)C)C(=S)Nc2cccc(SC)c2)CC1 2.41% [at 0.782 µM], CCCN(CCC)c1nc2ccccc2nc1C(C#N)C(=O)OC(C)COC (centres undefined) 2.6%, Cc1ccc(-c2ccc(C(=O)NCc3ccccc3)o2)c2ccccc12 3.65%, CC(C)Oc1cccc(C(=O)NC(=S)Nc2cccc(C(F)(F)F)c2)c1 2.41% [at 0.782 µM], O=C(CN(C(=O)CSc1nnc(COc2ccccc2)o1)c1ccc(F)cc1)NC1CCCC1 2.82%, Cc1ccccc1OCCC(=O)Nc1cccc(S(=O)(=O)Nc2ccccc2Cl)c1 2.67% [at 0.196 µM], O=S(=O)(NCCSCc1ccc(Cl)cc1Cl)c1ccc2c(c1)OCCO2 2.05% [at 12.5 µM], CCCCCOP(=O)(OCCCCC)C1(NS(=O)(=O)c2ccccc2)C=CC(=O)c2ccccc21 (centres undefined) 2.83%, COc1ccccc1OCC(=O)Nc1ccc(CSc2ccccc2)cc1C 1.56% [at 25 µM], Cc1ccc(-n2c(SCC(=O)Nc3cccc(S(=O)(=O)NC4=NCCCCC4)c3)nc3ccccc3c2=O)cc1C 11%, CC(C)=CCC/C(C)=C/Cc1c(O)ccc(C(=O)/C=C/c2ccc(O)cc2)c1O 5.39%, CCOc1ccc2nc(SCC(=O)c3ccccc3)sc2c1 3% [at 0.196 µM], COc1ccc(/C=C2\SC(=S)N(CC(=O)OCC(=O)Nc3ccc([N+](=O)[O-])cc3OC)C2=O)cc1 8.9%, C=CCc1cccc(/C=N/NC(=O)C(C)Nc2ccc(C)cc2)c1O (centres undefined) 2.46% [at 0.782 µM], CCOc1cccc(-c2csc(C3COc4ccccc4O3)n2)c1 (centres undefined) 5.04% [at 50 µM], COc1ccc2c(C)cc(SCC(=O)c3ccc4c(c3)OCO4)nc2c1 4.01%, FC(F)(F)c1nc(N2CCN(c3ccccc3)CC2)nc2c1CCCCC2 3.63%, CCOC(=O)c1c(C)[nH]c(C)c1C(=O)COC(=O)/C=C/c1ccc(Cl)cc1 2.07% [at 0.391 µM], CCSC1=N/C(=C\c2ccc(-c3ccccc3[N+](=O)[O-])o2)C(=O)S1 5.47% [at 25 µM], CC1CCCN(C(=O)C(C)Sc2nc(-c3ccccc3)cc(C(F)(F)F)n2)C1 (centres undefined) 3.6% [at 25 µM], CCc1ccc(OCC(=O)N2c3ccccc3CCc3ccccc32)cc1 2.64% [at 3.125 µM], Fc1ccc(CSc2nnc(Cc3sc(-c4ccccc4)nc3-c3ccccc3)o2)cc1 5.66%, O=C(Nc1ccccc1)C1=C[C@H](C2CCCCC2)C[C@H](OCc2ccc(CO)cc2)O1 4.12%, CCCNS(=O)(=O)c1ccc(CCC(=O)Nc2cc(Cl)ccc2Oc2ccccc2)cc1 1.73%, Cc1cccc(NC(=O)/C(C#N)=C/c2ccc(Sc3ccccc3)o2)c1C 10.5%, CC(C)Oc1ccccc1OCCCCn1cnc2ccccc2c1=O 2.35% [at 6.25 µM], Cc1ccc(-c2csc(N(CC3CCCO3)C(=O)c3ccco3)n2)cc1 (centres undefined) 1.93% [at 12.5 µM], OCCNc1nc(SCc2ccccc2)nc2sc3c(c12)CCC3 1.56% [at 3.125 µM], Cc1cc(NC(=O)CSc2nc3ccsc3c(=O)n2Cc2ccccn2)n[nH]1 2.41% [at 12.5 µM], COC(=O)c1cc2c(ccn2-c2ccc(F)cc2)n1Cc1ccc(OC)cc1 5.52% [at 50 µM], CCC1(C)CC(CCNS(=O)(=O)c2ccc(C)cc2)(c2ccc(C)cc2)CCO1 (centres undefined) 3.04%, Cn1c(N=Nc2ccc(N3CCOCC3)cc2)[n+](C)c2ccccc21 25%, Cc1ccc(SCCNC(=S)Nc2ccc(C)c(C)c2)cc1 4.41% [at 12.5 µM], Brc1ccc(CSc2nnc(Cc3c[nH]c4ccccc34)o2)cc1 3.66%, CCOCCOC(=O)C(C)Oc1ccc(Oc2nc(Cl)ccc2Cl)cc1 (centres undefined) 2.21% [at 25 µM], CCOc1nc(-c2ccccc2)ccc1-c1noc(COc2ccccc2)n1 3.61% [at 50 µM], Cc1ccccc1OCC(=O)OCC(=O)c1ccc(OCc2ccccc2)cc1 4.85% [at 50 µM], COc1ccccc1C(NC(=O)C1CCCCC1)c1c(O)ccc2ccccc12 (centres undefined) 5.27%, CCCCC1(Cc2cccc([N+](=O)[O-])c2)C(=O)N(c2ccccc2)N(c2ccccc2)C1=O 4.01% [at 50 µM], O=C(COC(=O)CCCNC(=O)c1ccc(Cl)cc1)Nc1cc(Cl)c(Cl)cc1Cl 3.97% [at 50 µM], COc1ccc(C(=O)/C=C/Nc2ccc(S(=O)(=O)Nc3ncccn3)cc2)cc1 7.67%, CCCCOc1ccc(S(=O)(=O)Nc2cc(OC)ccc2OC)cc1 3.71% [at 25 µM], COc1cc2c(=O)n(Cc3ccco3)c(=O)n(CC(=O)c3ccc(Br)cc3)c2cc1OC 3.72% [at 0.196 µM], Cc1ccc(SCC(=O)Nc2ccc(F)cc2[N+](=O)[O-])cc1C 2.24%, COc1cc(/C=N/Nc2ccc(Cl)cc2)ccc1OC(=O)c1cccs1 2.6% [at 0.391 µM], COc1ccc(-c2nc(-c3ccc(O)cc3O)cs2)cc1OC 5.02% [at 3.125 µM], CCOC(=O)c1cc(C#N)c(Oc2cccc(C(F)(F)F)c2)nc1-c1ccccc1 2.36%, CC(=O)Nc1ccc(-c2cc(-c3ccc(NC(C)=O)cc3)nc(-c3ccc(NC(C)=O)cc3)n2)cc1 13.5%, COc1ccc(C(=O)NNC(=O)C(Cc2ccc(O)cc2)NC(=O)c2ccccc2NC(=O)c2ccc(OC)cc2)cc1 (centres undefined) 3.19%, COC(=O)[C@H](Cc1ccccc1)NC(=O)[C@@]1(C)C[C@@H]1[C@@H](NC(=O)OCc1ccccc1)c1ccccc1 5.9%, O=C(CCC(=O)c1ccc(Oc2ccccc2)cc1)Nc1cccc(Cl)c1Cl 3.23% [at 25 µM], COc1cccc(/C=C(/C(=O)OCC(=O)NC2CCCC(C)C2C)c2ccccc2)c1 (centres undefined) 7.65% [at 50 µM], Cc1ccc(C(=O)C(OC(=O)CCC(=O)Nc2cccc(C)c2)c2ccccc2)cc1 (centres undefined) 5.19%, CCOC(=O)c1ccc(COC(=O)c2ccc3c(c2)-c2ccccc2C3=O)cc1 5.23% [at 25 µM], CCOC(=O)C1CCN(S(=O)(=O)C(F)(F)c2nc3ccccc3s2)CC1 2.1% [at 0.391 µM], Clc1ccc(-c2nnc(CSc3nnc(-c4cccs4)o3)o2)cc1 2.52% [at 3.125 µM], CCSC1=N/C(=C/c2ccsc2)C(=O)N1c1ccccc1 3.18%, CCCNC(=O)c1ccccc1NC(=O)c1ccc(CSc2ccccc2)cc1 5.46% [at 50 µM], Cc1ccc(C2=NN(Cc3nnc(-c4ccccc4)o3)C(=O)SC2)cc1 3.29%, O=C(NCc1ccccc1)c1ccc(S(=O)(=O)N2CCCc3ccccc32)cc1 2.24%, O=[N+]([O-])c1ccc(N/N=C/c2sc(N3CCOCC3)nc2-c2ccccc2)c(S(=O)(=O)Nc2ccc(Cl)cc2)c1 8.74%, CN(C)S(=O)(=O)c1ccc2[nH]cc(/C=C/c3nc4ccccc4c(=O)n3-c3ccccc3)c2c1 10.9%, CN(C)c1nc(SCCOC(=O)COc2ccc(Cl)cc2Cl)nc(N(C)C)n1 1.44% [at 0.782 µM], O=C(c1cccs1)n1nc(-c2ccc(Cl)cc2)nc1NCc1ccco1 2.48%, O=C(C(Sc1ccccc1)c1ccccc1)N1CCN(c2ccccc2)CC1 (centres undefined) 2.99% [at 3.125 µM], CCOC(=O)c1c(NC(=S)Nc2ccc(OC)cc2)sc2c1CCCCC2 3.37% [at 1.563 µM], O=C(/C=C/c1ccc(-c2ccccc2)o1)c1ccccc1 5.06%, O=C(Cn1cc(C(=O)c2ccco2)c2ccccc21)NC1CCCCC1 3.76% [at 0.391 µM], O=C1CCC(/C=C/c2ccccc2)=NN1Cc1ccc(Cl)c(Cl)c1 3.06%, C=CCO/N=C(/C)c1c(O)c(CC)c(-c2ccccc2)n(-c2ccccc2)c1=O 2.56% [at 0.391 µM], CCOC(=O)c1cccc(NC(=O)CSc2nnc(COc3ccccc3C)o2)c1 2.04% [at 50 µM], Cc1c(NC(=S)NC(=O)Cc2ccccc2)cccc1C(=O)O 2.43% [at 0.196 µM], COc1cc(NC(=O)c2ccc3c(c2)OCO3)c2ncccc2c1 4.22%, C/C(=N\OC(=O)c1ccc(OC(C)C)cc1)c1ccc(C)c(C)c1 3.12%, Cc1ccc(N(CCCCN2C(=O)c3ccccc3C2=O)C(=O)c2cccs2)cc1 4.25%, Cc1ccc(S(=O)(=O)N2c3cc(C)ccc3OCC2C(C)(C)C)cc1 (centres undefined) 3.04%
